The list is not random: actives were taken first. Their share in the collection is about 19%.
HT1080NT lethal: kills 2HG-producing HT-1080-NT fibrosarcoma cells | 360,000 compounds, 1.6% hits | HT-1080-NT fibrosarcoma viability, CellTiter-Glo ATP luminescence, 48 h | Potency, µM (doses to about 46.1 µM), inactives show top-dose activity, negative = less viability, most hits filed as cytotoxic;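 also: NT is the 2HG producing partner of a matched IDH1 knockdown line; potency is read from the fitted curve at half-maximal effect; 0% = DMSO-treated cells and -100% = media-only wells without cells; nearly all actives have a fitted effect of over 55% in size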
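Luminescent CellTiter-Glo readout after 48 hours of compound exposure at 37 degrees C defined viability of HT-1080-NT cells. Activity was normalized to DMSO wells and cell-free media wells; concentration-response curves were fitted and assigned curve classes.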
HT1080 IDH1KD tx: HT-1080 IDH1 knockdown cell toxicity (counter line). HT-1080 IDH1 knockdown viability, ATP luminescence, 48 h. Potency, µM (doses to about 46.1 µM), without a hit: at the highest dose activity, negative = toxicity, most hits filed as cytotoxic. 360,000 compounds, 2% hits. AID 686971;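 also: potency is read from the fitted curve at half-maximal effect; 0% = DMSO wells and -100% = cell-free medium wells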
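Assay cells: HT-1080 with IDH1 knockdown, 750 per well, RPMI/5% FBS. Exposure: 48 h at 37 °C following 2 h pre-incubation. Read: CellTiter-Glo luminescence; fitted concentration-response, curve class assigned.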
TDP1 cell CPT: growth inhibition of DT40 Tdp1-/-;hTDP1 cells with camptothecin (screen for TDP1 inhibitors). chicken DT40 Tdp1-/-;hTDP1 cells + 20 nM CPT, ATP luminescence, 48 h. Potency, µM (series often up to 46.2 µM), without a hit: at the top dose activity change, negative = growth inhibition, most hits filed as inhibitors. 420,000 compounds, 12% hits; also: potency is read from the fitted curve at half-maximal effect; nearly all actives have a fitted effect of over 55% in size
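Chicken DT40 Tdp1-/- cells complemented with human TDP1, 400 cells/well, exposed to compounds plus 20 nM camptothecin for at least 48 h at 37 C; viability read as ATP content by CellTiter-Glo luminescence.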
DT40 TDP1 no CPT: qHTS for Inhibitors of human tyrosyl-DNA phosphodiesterase 1 (TDP1): qHTS in cells in absence of CPT; AID 686978, 2013; Potency, µM (highest dose often 46.2 µM), for inactives: at the highest dose activity change, negative = growth inhibition, most hits filed as inhibitors; 420,000 compounds, 15% hits; DT40 Tdp1-/- hTDP1 cells, no CPT, ATP luminescence, 48 h; also: potency is read from the fitted curve at half-maximal effect; nearly all actives have a fitted effect of over 55% in size
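Readout: luminescence from CellTiter-Glo after 30 min in the dark at RT. Cells: DT40 Tdp1-/- with stable hTDP1, 400/well. Exposure: compounds alone, ≥48 hr, 37 °C.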
IL-1B inflam inh: inflammasome signaling inhibition, IL-1 beta readout. activity change, % at 57.5 µM. 360,000 compounds, 4.7% hits. AID 743279. THP-1 LPS/ATP IL-1B secretion, AlphaLISA, 16 h; stronger effect = lower value; in the data active = activity change below about -50%; inconclusive = mostly about -30% to -49%
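THP-1 cells pretreated 1 hr with compounds (up to 57.5 uM final), then stimulated with LPS (250 ng/mL final) plus ATP (1.25 mM final); secreted IL-1B measured by AlphaLISA after 16 hr, decreased signal indicating inhibition.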
Numbers without * were called inactive; ? = inconclusive; nt = no result given; [ ] = dose if it differs, or a comment. Unless noted, calls follow the shape of the dose curve; as a rule, active = well fitted curve in the direction sought with a large enough effect; inconclusive = small, poorly fitted or top-dose-only effect, or another doubt; inactive = no such curve, though single readings can be large; an effect the other way counts as inactive or inconclusive. Unless noted, % is scaled to controls: 0 for no effect and ±100 for the full control effect.

SMILES | HT1080NT lethal | HT1080 IDH1KD tx | TDP1 cell CPT | DT40 TDP1 no CPT | IL-1B inflam inh
Cc1c(Cl)cccc1Nc1nc2ccc(C(=O)c3ccccc3)cc2n2cnnc12 | nt | nt | ? | 23.1µM* | nt
CC12CN3CC(c4ccccc4)(CN(C1)C3c1ccc(O)cc1)C2=O (configuration not stated) | nt | nt | -6.1% | ? | nt
CCN(CC)c1ccc(C(=O)NCc2ccc3c(c2)CCN3C(=O)c2ccccc2)cc1 | nt | nt | 20.6µM* | 23.1µM* | nt
CC1CCN(C(c2ccc(F)cc2)c2sc3nc(-c4ccco4)nn3c2O)CC1 (configuration not stated) | nt | nt | 3.3% | 5.1% | nt
COC(=O)[C@]12CCCCC=C1N(Cc1ccco1)C(=O)[C@H](CC(=O)NCc1cccs1)C2 | 6.9% | 10.4% | ? | 23.1µM* | 3.1
CCCOP(=O)(c1ccc(N(C)C)cc1)C(O)c1ccccc1OC (configuration not stated) | 16.3% | -0.6% | -7.0% | ? | -14.6
CCCOc1ccc(CCC(=O)N/N=C/c2ccncc2)cc1 | -6.3% | -7.1% | 25.9µM* | ? | 46.1
CCC(C(=O)OCC(=O)N1CCN(S(=O)(=O)c2ccc(C)cc2C)CC1)c1ccccc1 (configuration not stated) | 1.5% | 10.2% | ? | ? | -6.0
C[C@H]1CN=C(N(C)C)N1CCCC1CCCCC1 | -7.7% | -4.6% | 20.6µM* | 16.4µM* | -9.0
Cc1ccc(NC(=O)Cn2c(O)c(N=NC(N)=S)c3ccccc32)cc1 | ? | ? | ? | ? | 5.5
CC1Cc2ccccc2N1C(=O)c1ccc(N2CCCC2)c([N+](=O)[O-])c1 (configuration not stated) | -18.2% | -18.6% | ? | ? | -81.7*
CC1Cc2cc(S(=O)(=O)CCC(=O)NC3CCCCC3)ccc2N1C(=O)C1CC1 (configuration not stated) | 10.0% | 3.9% | ? | -0.1% | 19.9
O=C(Nc1ccc(C(=O)OCc2cc(=O)n3nc(C4CC4)sc3n2)cc1)c1ccccc1 | nt | nt | -18.8% | -20.8% | nt
COc1ccc(-c2cc(C(F)F)n3ncc(C(=O)Nc4c(C)n(C)n(-c5ccccc5)c4=O)c3n2)cc1 | -6.5% | -3.8% | ? | 11.6µM* | 0.7
CCCCOc1c(Br)cc(CNCCCN2CCOCC2)cc1OC | -27.8% | ? | ? | 13µM* | -66.0*
CCOC(=O)Cn1c(=NC(=O)CC)sc2c(C)cc(C)cc21 | 19.5% | 7.2% | 0.9% | -6.2% | 44.6
O=C(CSc1nc2nc(-c3cccs3)cc(C(F)(F)F)c2c(=O)[nH]1)Nc1ccc(F)c(F)c1 | ? | ? | 6.51µM* | 4.11µM* | 0.0
CC(=O)Nc1ccc(S(=O)(=O)NC2=C(N3CCN(c4ccc(F)cc4)CC3)C(=O)c3ccccc3C2=O)cc1 | ? | ? | 10.3µM* | 16.4µM* | -7.2
CCn1c(=NC(=O)c2ccc(S(=O)(=O)N3CCOCC3)cc2)sc2cccc(OC)c21 | -20.9% | -21.9% | 14.6µM* | 13µM* | -12.0
NS(=O)(=O)c1ccc(O)c(N2C(=O)c3cccc4c(C(=O)O)ccc(c34)C2=O)c1 | -0.3% | 0.4% | 12.9% | 10.5% | 0.0
Cc1cccc(C)c1NC(=O)COC(=O)CN1C(=O)C2CCCCC2C1=O (configuration not stated) | 6.2% | 1.5% | ? | -29.4% | 21.3
CC1(C)CC(=O)C(C(=O)/C=C/NCCc2ccccc2)C(=O)C1 | ? | ? | -25.3% | ? | 28.8
C(=NN1CCCCCC1)c1cccc2ccccc12 | 13.5% | 13.5% | -1.8% | ? | -18.9
C=CCC(CC=C)(CNC(=O)C(=O)Nc1cccc(C(F)(F)F)c1)c1ccccc1 | nt | nt | 18.4µM* | 20.6µM* | nt
NNC(=O)c1cc(Cl)ccc1Cl | -0.7% | -4.2% | -0.4% | 8.5% | 1.0
SMILES | HT1080NT lethal | HT1080 IDH1KD tx | TDP1 cell CPT | DT40 TDP1 no CPT | IL-1B inflam inh
Cc1cccc(Nc2nc(-c3c(C)nc4ccccn34)cs2)c1 | ? | ? | 13µM* | 11.2µM* | -96.1*
O=S(=O)(NCCCN1CCOCC1)c1ccc(Cl)s1 | 11.4% | 0.4% | ? | 23.1µM* | 1.9
CCN(CC)CCOC(=O)C(Cc1ccco1)Cc1cccc2ccccc12 (configuration not stated) | -27.4% | -9.8% | ? | ? | -57.1*
Cc1cccc(NC(=O)c2cccc3c2-c2ccccc2C3=O)n1 | -10.9% | -23.0% | ? | 16.4µM* | 4.5
CCOc1ccc(NC(=O)CN2CCN(CC(=O)Nc3ccccc3OCC)CC2)cc1 | nt | nt | 16.4µM* | 20.6µM* | nt
CCN1C(=O)[C@@H]2[C@@H](c3ccc(-c4cc(C(C)=O)cs4)cc3)N3CCC[C@@]3(C(=O)OC)[C@@H]2C1=O | -4.6% | 0.9% | ? | ? | 4.9
CCOc1cccc2sc(N(CCN(C)C)C(=O)/C=C/c3cccs3)nc12 | ? | ? | 7.31µM* | 23.1µM* | -103.1*
CCCC/C=C1/CCC(CN(C)C)C1=O (configuration not stated) | 5.1% | -26.8% | 2.06µM* | 2.31µM* | -27.8
Cc1cccc(OCC(=O)OCc2cc(=O)n3nc(C4CC4)sc3n2)c1 | nt | nt | -22.0% | -0.5% | nt
O=C(C[n+]1c2ccccc2cc2ccccc21)c1ccc(F)cc1 | nt | nt | ? | 10µM* | nt
C[N+](C)(C)C/C=C1/COCO1 | 18.8% | 22.6% | 18.4µM* | ? | -8.8
Cc1ccc(CCNC(=O)c2c(C)oc3ncnc(N4CCOCC4)c23)cc1 | nt | nt | 9.6% | -12.9% | nt
CCC1=NN(C(=O)COc2ccccc2)C(O)(c2ccncc2)C1 (configuration not stated) | 14.7% | 16.6% | ? | 16.4µM* | -17.2
COc1cc(CC(=O)Nc2ccc(Cl)c(C(F)(F)F)c2)cc(OC)c1OC | -5.8% | -6.5% | ? | ? | -3.4
Cc1ccc(-n2nnc(-c3nc(-c4cccs4)no3)c2N)c(C)c1 | nt | nt | 4.4% | -25.7% | nt
O=C(CN(Cc1ccc(F)cc1)C(=O)CCC(=O)Nc1nccs1)NCC1CCCO1 (configuration not stated) | 11.3% | 10.1% | 4.9% | -5.1% | 20.6
O=C(Nc1cccc(NC(=O)c2cccs2)c1)c1ccc(F)cc1 | -1.4% | 0.1% | ? | ? | -61.0*
CCOC(=O)c1cc2c(N)c(C(=O)c3ccc(Br)cc3)sc2[nH]c1=O | 25.2% | -1.7% | -16.5% | -7.8% | 11.2
Cc1ccc(NC(=O)c2ccc3c(=O)n4c(nc3c2)CCC4)cc1S(=O)(=O)N(C)C | 0.4% | 10.2% | -23.5% | ? | 11.1
